{"source": "PubChem BioAssay AID488969", "about": "(Vanderbilt High Throughput Screening Facility, 2010)", "note": "Over roughly 110,000 compounds, “z-score” has its median near -0.1; the highest 2% begin near 2. The entries come from a sample that favours the highest values as a whole. The source made the active and inactive calls.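 The calls were made as follows: active = z-score in the third read window above 3 or below -3; inactive = the rest.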", "data": [{"molecular_target": "Metabotropic glutamate receptor 8 (Rattus norvegicus) (UniProt P70579)", "sequence (P70579 whole entry, looked up)": "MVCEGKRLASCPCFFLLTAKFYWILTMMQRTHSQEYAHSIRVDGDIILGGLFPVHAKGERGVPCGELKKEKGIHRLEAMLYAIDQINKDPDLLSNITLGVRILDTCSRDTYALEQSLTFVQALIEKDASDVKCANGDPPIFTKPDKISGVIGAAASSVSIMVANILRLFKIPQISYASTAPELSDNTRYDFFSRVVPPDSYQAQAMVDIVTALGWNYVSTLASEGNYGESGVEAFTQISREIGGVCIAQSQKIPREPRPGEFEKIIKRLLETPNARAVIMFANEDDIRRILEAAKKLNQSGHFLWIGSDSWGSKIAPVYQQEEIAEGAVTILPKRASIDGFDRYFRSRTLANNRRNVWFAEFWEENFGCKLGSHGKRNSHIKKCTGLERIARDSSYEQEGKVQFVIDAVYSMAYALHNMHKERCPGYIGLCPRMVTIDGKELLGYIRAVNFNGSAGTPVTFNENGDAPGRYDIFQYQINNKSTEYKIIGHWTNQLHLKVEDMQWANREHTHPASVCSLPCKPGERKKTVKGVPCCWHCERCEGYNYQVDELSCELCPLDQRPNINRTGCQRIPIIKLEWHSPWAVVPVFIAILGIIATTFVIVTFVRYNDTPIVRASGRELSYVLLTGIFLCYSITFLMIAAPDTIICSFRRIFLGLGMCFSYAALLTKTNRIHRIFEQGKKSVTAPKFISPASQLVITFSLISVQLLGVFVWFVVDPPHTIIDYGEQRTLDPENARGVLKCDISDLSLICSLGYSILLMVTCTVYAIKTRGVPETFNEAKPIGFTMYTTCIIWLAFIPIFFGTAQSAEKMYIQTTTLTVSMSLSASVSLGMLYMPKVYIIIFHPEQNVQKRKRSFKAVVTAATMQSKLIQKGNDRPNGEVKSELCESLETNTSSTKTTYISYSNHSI", "assay": "rat mGluR8 modulators via GIRK flux, primary screen, cell-based, thallium flux, HTS (AID 488969)", "conditions": "HEK293 rat mGluR8, GIRK (G protein-gated inwardly rectifying potassium channel) thallium flux, FluoZin2; at 10 µM; stronger effect = higher value; submaximal glutamate (EC20) added with thallium", "values": [{"smiles": "O=C(c1nc2ccccc2s1)N1CCSCC1", "z-score": 0.0723}, {"smiles": "O=C(NCc1ccc2c(c1)OCO2)C1CCN(Cc2cnn(-c3ccccc3)c2-n2cccc2)CC1", "z-score": "3.14 (active)"}, {"smiles": "CCS(=O)CCSC(=N)N", "note": "(configuration not stated)", "z-score": -0.0992}, {"smiles": "Cc1nc2cc(C(=O)OCC(=O)Nc3cccc(Cl)c3)ccc2n1-c1ccccc1", "z-score": 2.18}, {"smiles": "CC(C)C(=O)Nc1ccc(C(=O)N2CCN(C(=O)c3ccco3)CC2)cc1", "z-score": 0.196}, {"smiles": "O=C1NC(=S)S/C1=C\\c1ccc(SCc2ccccc2)o1", "z-score": "6.47 (active)"}, {"smiles": "O=C(CSc1ccccc1)NCCSCc1ccccc1", "z-score": -0.635}, {"smiles": "CC1CCCCC1NC(=O)COn1nnc2ccc(Cl)cc21", "note": "(configuration not stated)", "z-score": -0.171}, {"smiles": "Cn1c(C(=O)NCCN2CCc3ccccc3C2)cc2c(=O)n(C)c3ccccc3c21", "z-score": 2.7}, {"smiles": "Cc1c2cccn2cc[n+]1C", "z-score": -0.16}, {"smiles": "O=S(=O)(Nc1cccc2nsnc12)c1ccccc1", "z-score": 0.265}, {"smiles": "Cn1c(=O)[nH]c2sc3c(c2c1=O)CC(C)(C)OC3", "z-score": -0.263}, {"smiles": "COc1cccc(NC(=S)N/N=C2/CCCCc3ccccc32)c1", "z-score": "8.28 (active)"}, {"smiles": "COc1cc(/C=N/NC(=O)CC23CC4CC(CC(C4)C2)C3)cc(Br)c1OCC(=O)N(C)C", "z-score": -0.225}, {"smiles": "CCOC(=O)c1c(-c2ccccc2)oc2ccc(O)c(CN3CCCC3)c12", "z-score": 1.41}, {"smiles": "CCn1c(-c2c[nH]c3ccccc23)n[nH]c1=S", "z-score": -0.0356}, {"smiles": "COc1ccc2occ(C(=O)c3ccc(N=C(C)N(C)C)cc3)c2c1", "z-score": "3.46 (active)"}, {"smiles": "Cc1noc(/C=C/N(C)C)c1S(=O)(=O)N1CCCC(C(=O)NCc2ccc(Cl)cc2)C1", "note": "(configuration not stated)", "z-score": -0.29}, {"smiles": "CNC(=S)N=Nc1c(O)[nH]c2ccc(C(C)C)cc12", "z-score": "5.56 (active)"}, {"smiles": "Fc1ccc(Cn2nnnc2CN2CCN(C3CCCCC3)CC2)cc1", "z-score": 0.354}, {"smiles": "O=C1NC(=O)/C(=C\\c2ccc(Sc3ccc(Cl)cc3)o2)N1", "z-score": -0.263}, {"smiles": "O=C(CCc1ccccc1)NNC(=S)NC(=O)c1ccc(Cl)cc1", "z-score": "3.03 (active)"}, {"smiles": "Cc1ccccc1OCCCC(=O)Nc1nccs1", "z-score": 2.49}, {"smiles": "CC(=O)NC(=S)Nc1ccc(-c2nc3ccc(C)cc3s2)cc1", "z-score": 0.23}, {"smiles": "COc1ccc(NC(=O)CSc2nnc(-c3ccccn3)n2Cc2ccco2)cc1OC", "z-score": "5.76 (active)"}, {"smiles": "Cc1cc(N/C=C\\c2nnnn2-c2ccccc2)no1", "z-score": -0.374}, {"smiles": "N#Cc1ccccc1NC(=O)c1ccccc1OCC(=O)Nc1ccc2c(c1)oc1ccccc12", "z-score": -0.362}, {"smiles": "COc1ccc(OCCn2nnc(-c3ccc(Cl)cc3)n2)cc1", "z-score": 0.195}, {"smiles": "O=C(Nc1nncs1)C1COc2ccccc2O1", "note": "(configuration not stated)", "z-score": 0.542}, {"smiles": "COC(=O)c1cc(OC)c(OC)cc1NC(=O)Nc1ccc(OC)cc1", "z-score": -0.0386}, {"smiles": "CCOC(=O)c1c(NC(NC(C)=O)C(Cl)(Cl)Cl)sc2c1CCCC2", "note": "(configuration not stated)", "z-score": -2.34}, {"smiles": "O=C(NCC(=O)N(Cc1cccs1)C(C(=O)NC1CCCCC1)c1ccco1)c1ccco1", "note": "(configuration not stated)", "z-score": 2.96}, {"smiles": "O=C(NCCSc1c[nH]c2ccccc12)c1ccco1", "z-score": "3.57 (active)"}, {"smiles": "Cc1ccc(C(=O)OCC(=O)Nc2sccc2C(N)=O)cc1NC(=O)c1ccco1", "z-score": -0.747}, {"smiles": "CCN1CCN(C(=O)c2cc3sccc3n2CC(=O)c2ccccc2)CC1", "z-score": -0.119}, {"smiles": "CC(=O)Nc1nc2c(F)cccc2s1", "z-score": 0.033}, {"smiles": "COc1cc(C2CC(=O)c3c(ccc4ccccc34)N2)ccc1O", "note": "(configuration not stated)", "z-score": 0.11}, {"smiles": "Cc1ccc(NC(=O)CSc2nc3ccccc3c3nc(CCc4c(C)n[nH]c4C)nn23)cc1F", "z-score": -0.264}, {"smiles": "Cc1ccc2cccc(NC(=S)NC(=O)c3c(Br)cnn3C)c2n1", "z-score": 0.727}, {"smiles": "CCc1ccc(OCC(=O)NNC(=O)CSc2ncnc3sc(C)c(C)c23)cc1", "z-score": 0.487}, {"smiles": "Cc1nnc2n(Cc3ccccc3)c(=O)c3c4c(sc3n12)COC(C)(C)C4", "z-score": 0.198}, {"smiles": "CCC(=O)NC(NC(=S)Nc1c(C)n(C)n(-c2ccccc2)c1=O)C(Cl)(Cl)Cl", "note": "(configuration not stated)", "z-score": -0.491}, {"smiles": "Cc1cccc(Nc2n[nH]c(C)c2[N+](=O)[O-])c1", "z-score": 0.073}, {"smiles": "CCC1(C)Cc2c(sc3nc(SC)n(Cc4ccccc4)c(=O)c23)CO1", "note": "(configuration not stated)", "z-score": -0.216}, {"smiles": "CN(C)CCNC(=O)Nc1ccc(Cl)c(Cl)c1", "z-score": 0.092}, {"smiles": "CCOC(=O)c1c(-c2ccc(C)o2)csc1NC(=O)CN(C)CC(=O)Nc1ccc(C)cc1", "z-score": -0.104}, {"smiles": "CN(C)CCNC(=O)c1cc2c(s1)-c1ccccc1OC2", "z-score": "3.28 (active)"}, {"smiles": "CCN(CC)S(=O)(=O)c1ccc(N2CCOCC2)c(NC(=O)C(=O)c2c(-c3ccccc3)cc3ccccn23)c1", "z-score": -0.54}, {"smiles": "Cc1ccc(CSc2nnc(-c3ccc(S(=O)(=O)N4CCCC4)cc3)o2)cc1", "z-score": 1.62}, {"smiles": "CCN(CC)CCCNC(=O)c1cc(-c2ccc(Cl)cc2)on1", "z-score": 1.7}, {"smiles": "NS(=O)(=O)c1ccc(NC(=O)COC(=O)CCC2CCCCC2)cc1", "z-score": -0.157}, {"smiles": "CC1CN(c2c3c(nc4ncnn24)CCCC3)CC(C)O1", "note": "(configuration not stated)", "z-score": -0.374}, {"smiles": "CCOC(=O)CSc1c(-c2ccccc2)c2cc(Cl)ccc2[nH]c1=O", "z-score": -0.516}, {"smiles": "COC(=O)Cc1ccc(NC(=O)c2ccc(C(C)(C)C)cc2)cc1", "z-score": -0.0938}, {"smiles": "C=CCn1c(SCC(=O)NC)nc2sc3c(c2c1=O)CCC3", "z-score": -0.523}, {"smiles": "O=C(CNC(=S)NC(=O)c1ccc(F)cc1)c1ccccc1", "z-score": -0.0791}, {"smiles": "CC(C)CCOP(=O)(c1ccccc1)c1ccccc1", "z-score": -2.77}, {"smiles": "CCCNC(=O)c1cccc(COCC(F)(F)C(F)F)c1", "z-score": -0.0567}, {"smiles": "O=C(Nc1ccncc1)c1ccc2c(c1)C(=O)N(C1CCCCC1)C2=O", "z-score": "6.89 (active)"}, {"smiles": "O=C1CCC(/C=C/c2ccccc2)=NN1Cc1ccccc1Cl", "z-score": -0.293}, {"smiles": "COC(=O)C1=NN(N=O)C2(CC(=O)N(c3cc(C)cc(C)c3)C2=O)C1", "note": "(configuration not stated)", "z-score": -0.194}, {"smiles": "Cc1cccc(NC(=S)NNC(=O)c2ccc(Br)o2)c1", "z-score": 1.14}, {"smiles": "COC(=O)CSC1=NS(=O)(=O)c2ccccc21", "z-score": -2.06}, {"smiles": "Cc1ccsc1C1Nc2ccccc2C(=O)N1O", "note": "(configuration not stated)", "z-score": -0.218}, {"smiles": "COc1ccc(OC)c(NC(=O)CSc2nc3c(c(=O)n(C)c(=O)n3C)n2C)c1", "z-score": -1.15}, {"smiles": "Nc1nc(CSC(=S)N2CCOCC2)nc(Nc2ccc(F)cc2)n1", "z-score": -0.0752}, {"smiles": "CCOc1ccc(-c2noc(COC)n2)cc1OC", "z-score": -0.328}, {"smiles": "O=C(N/N=C\\c1ccc(Sc2ccccn2)o1)c1cccc(Br)c1", "z-score": 1.77}, {"smiles": "O=c1c(-c2ccco2)[n+]([O-])c2ccccc2n1OCc1ccccn1", "z-score": -0.153}, {"smiles": "CCC(=O)N1CCc2cc(S(=O)(=O)CCC(=O)NCCc3ccccc3)ccc21", "z-score": -0.24}, {"smiles": "C=CCc1ccc(OCC(O)COCC)c(OC)c1", "note": "(configuration not stated)", "z-score": -0.12}, {"smiles": "COc1cccc(CSc2nc3ccccc3[nH]2)c1", "z-score": 2.68}]}]}
